Results reported in PubChem BioAssay (NCI).
This is part of a sample that, as a whole, favours compounds with a hit. Of some 83,000 tested, about 20% had one in any assay.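 Treatment: one concentration, 48 hours, 96-well format. Scoring: percent growth, with anything below 10 considered active.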 Active and inactive are the calls of the source.

Columns and labels:
Assay in all cases: NCI-60 one-dose screen, 48 h (100 = growth as untreated, 0 = no growth, -100 = all killed)
Conditions in all cases: 10 µM unless noted
[1] = tested on: HCT-15 colon
[2] = tested on: HT29 colon
[3] = tested on: SNB-75 CNS
[4] = tested on: SNB-19 CNS
[5] = tested on: U251 CNS
[6] = tested on: PC-3 prostate
[7] = tested on: SK-MEL-5 melanoma
[8] = tested on: LOX IMVI melanoma
[9] = tested on: SK-MEL-28 melanoma
[10] = tested on: UACC-62 melanoma

Measured: growth

COC(c1ccccc1)C(Br)C(=O)c1ccccc1 (stereo not drawn)
inactive: [1] 90.7% | [2] 106% | [3] 86.5% | [4] 96.3% | [5] 95.1% | [6] 91.3% | [7] 94.1% | [8] 97.8% | [9] 102%

COC(=O)C(Cc1cnc[nH]1)N1CC(=O)N2[C@@H](c3ccccc3)SC[C@H]2C1=O (stereo partly drawn)
inactive: [1] 107% | [2] 104% | [3] 120% | [4] 106% | [5] 95.2% | [6] 97.4% | [10] 106% | [8] 97.7% | [9] 117%

[N-]=[N+]=Nc1ncc(-c2ccc(C(F)(F)F)cc2)c(NC2CCCCCC2)n1
active: [6] -8.57% [100 µM]
inactive: [1] 25.9% [100 µM] | [2] 31.4% [100 µM] | [3] 49.6% [100 µM] | [4] 40.9% [100 µM] | [5] 30.3% [100 µM] | [7] 26.5% [100 µM] | [8] 39.9% [100 µM] | [9] 68.2% [100 µM]

Nc1cc2c(cc1Br)[nH]c(=O)c1ccccc12
inactive: [1] 58.3% | [2] 22.4% | [3] 94.3% | [4] 58.6% | [5] 40.3% | [6] 42.9% | [8] 25.1% | [9] 78.4%
active: [7] 0.102%

CCNc1nnc(COc2ccc(CNC(=O)CCCC/C=C/C(C)C)cc2OC)o1
inactive: [1] 96.9% | [2] 105% | [3] 86.2% | [4] 104% | [5] 98.3% | [6] 104% | [10] 95% | [8] 93.2% | [9] 104%

CC(=N\N=C(N)N)/C(=N/N=C(N)N)c1ccccc1
inactive: [1] 103% | [2] 42.7% | [3] 88.4% | [4] 68% | [5] 80.7% | [6] 75.2% | [10] 103% | [8] 95.6% | [9] 110%

N#Cc1ccc(OCc2nc(N)nc(N)c2-c2ccc(Cl)c(Cl)c2)cc1
inactive: [1] 20.9% | [2] 10.8% | [3] 65.6% | [4] 38.2% | [5] 20.5% | [6] 18.9% | [7] 23.4% | [8] 11.1% | [9] 54.4%

COc1cc(/C=C/C(=O)c2ccc(F)cc2)ccc1OCCCCOc1cc2c(cc1OC)C(=O)N1CCCC1C=N2 (stereo not drawn)
active: [1] -46.3% | [2] -49.3% | [3] -8.01% | [4] -35.3% | [5] -100% | [6] -38.3% | [7] -99.7% | [8] -84.6% | [9] -42.1%

CCCCCc1ccnc(CC(=O)c2ccc(OC)cc2)c1
inactive: [1] 99.7% | [2] 70.5% | [3] 85.7% | [4] 97.8% | [5] 88.7% | [6] 76.1% | [7] 79.4% | [8] 85% | [9] 104%

COc1ccc(-c2nc(N)n(C(=S)Nc3ccccc3)n2)cc1
inactive: [1] 102% | [2] 99.4% | [3] 70% | [4] 99.5% | [5] 103% | [6] 92.3% | [7] 94% | [8] 94.3% | [9] 116%

O=C(Nc1cccc(Cn2c(=O)[nH]c3ccc(Oc4ncccn4)cc3c2=O)c1)c1cc(Cl)cc(Cl)c1
inactive: [1] 77.3% | [2] 47.4% | [3] 42.6% | [4] 69.4% | [5] 51.1% | [6] 64.5% | [10] 66.6% | [8] 86.3% | [9] 60.7%

CCn1cnc(C[C@H](NC(=O)[C@@H](NC(=O)Nc2cc(C(F)(F)F)cc(C(F)(F)F)c2)C(C)C)C(=O)OC)c1
active: [1] -78.6% [100 µM] | [2] -81% [100 µM] | [3] -100% [100 µM] | [4] -90.8% [100 µM] | [5] -94.3% [100 µM] | [6] -91.8% [100 µM] | [10] -94.6% [100 µM] | [8] -86% [100 µM] | [9] -96% [100 µM]

CCC1(CC)C(OC)NC(Br)=C(C#N)C1(C#N)C(N)=O (stereo not drawn)
inactive: [1] 114% | [2] 105% | [3] 99.3% | [4] 110% | [5] 104% | [6] 107% | [7] 109% | [8] 101% | [9] 114%

O=C(O)c1ccc(-c2nn(-c3ccc(C(=O)O)cc3)cc2CNc2ccc(Br)cc2)cc1
inactive: [1] 100% | [2] 99% | [3] 97.6% | [4] 105% | [5] 106% | [6] 101% | [10] 97.6% | [8] 102%

O=S(=O)(O)CCI
inactive: [1] 108% | [2] 116% | [3] 98% | [4] 102% | [5] 110% | [6] 95.7% | [7] 91.2% | [8] 97.8% | [9] 113%

Cc1cc2c(-c3nc4ccccc4n3C)c(O)c(O)cc2c(O)c1-c1c(C)cc2c(-c3nc4ccccc4n3C)c(O)c(O)cc2c1O
inactive: [1] 78.9% | [2] 25.2% | [3] 69% | [4] 15.4% | [5] 13.5% | [6] 27.3% | [7] 91.3% | [8] 30.4% | [9] 58.1%

O=Nc1c(-c2c(O)[nH]c3cc(Br)ccc23)[nH]c2ccccc12
active: [1] 1.93% | [2] 0.864% | [3] -13.3% | [6] -2.93% | [8] 8.85% | [9] -100%
inactive: [4] 15.1% | [5] 29.4% | [10] 38.9%

CCCOC(=O)c1c(C)n(C)c2scc[n+]12
inactive: [1] 85.2% | [2] 79% | [3] 80.1% | [4] 88% | [5] 55.9% | [6] 75.6% | [7] 102% | [8] 82% | [9] 91.5%

COc1ccc(/C=C(/C(=O)N2CCN(c3ccc(C)cc3)CC2)c2cc(OC)c(OC)c(OC)c2)cc1N
active: [2] 3.34% | [3] 9.7% | [6] 9.56%
inactive: [1] 11.8% | [4] 33.6% | [5] 22% | [10] 40% | [8] 22.2% | [9] 54.3%

O=C(Cc1ccccc1[N+](=O)[O-])c1ccc2c(c1)OCO2
inactive: [1] 104% | [2] 102% | [3] 91.3% | [4] 97.7% | [5] 98.8% | [6] 96.8% | [7] 103% | [8] 96.9% | [9] 105%

Oc1ccc(Br)cc1/C=N/NC(=S)NC12CC3CC(CC(C3)C1)C2
active: [1] 9.35% | [2] -16.7% | [5] 5.5% | [6] -19% | [8] -76%
inactive: [3] 53.3% | [4] 45.3% | [7] 28.6% | [9] 51.2%

COC1=C(OC)C(=O)c2ccccc2C1=O
inactive: [1] 101% | [2] 107% | [3] 72.7% | [4] 102% | [5] 89.9% | [6] 82.3% | [10] 101% | [8] 63.4% | [9] 101%

CCCCCCCCc1ccc(OCCOCC[N+](C)(C)CC)cc1 (tested in a mixture with another compound)
active: [3] 9.08% | [10] 9.07%
inactive: [1] 98.4% | [2] 25.5% | [4] 16.4% | [5] 20.8% | [6] 42.6% | [8] 29.1% | [9] 16%

COc1ccc(OC)c(Cn2cc3c(c2)-c2oncc2CC3)c1
inactive: [1] 31.1% | [2] 22.3% | [4] 50.6% | [5] 37.8% | [6] 45.5% | [7] 20% | [8] 35.4% | [9] 50.1%
active: [3] -1.67%

COC(=O)c1ccc2[nH]c(O)c(C(=Nc3ccc(N(C)C(=O)CN4CCN(C)CC4)cc3)c3ccc(C)cc3)c2c1
active: [1] -38.5% | [2] -23.3% | [3] -26.8% | [4] -10.6% | [5] -77.2% | [6] -16% | [10] -19% | [8] 4.3% | [9] -8.16%

COc1ccc(-c2nc(SCC(C)C)nc(Nc3ccc(C(=O)O)cc3)c2C#N)cc1
inactive: [1] 33% | [2] 94.7% | [3] 88.6% | [4] 98.1% | [5] 94.8% | [6] 82.3% | [7] 63.3% | [8] 88% | [9] 25.5%
